# KB-3-1 cytotox: qHTS assay for MDR1-selective chemotherapeutics: Primary screen using the parental adenocarcinoma cell KB-3-1; KB-3-1 viability, CellTiter-Glo ATP luminescence, 72 h; Potency, µM (highest dose often 46.1 µM), usual class: cytotoxic; actives 1.4% (n = 400,000); also: % is scaled to controls: 0 for no effect and ±100 for the full control effect; nearly all actives have a fitted effect of over 60% in size
#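 Multi-concentration cytotoxicity screen in KB-3-1 cells grown in DMEM lacking phenol red with 10% FBS. After 72 h at 37 °C with compound, ATP-dependent luminescence was recorded.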
# Gal4-VP16 FLuc: VP16 counterscreen qHTS for inhibitors of ROR gamma transcriptional activity; Drosophila S2 Gal4-VP16 UAS-luciferase, luminescence, 20 h; Potency, µM (highest dose often 53.6 µM), without a hit: at the top dose activity, negative = inhibition, actives largely listed as inhibitors; actives 3.5% (n = 310,000); AID 2546, 2010;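 also: Gal4-VP16 expression switched on by copper sulfate through the metallothionein promoter; % is scaled to controls: 0 for no effect and ±100 for the full control effect; nearly all actives have a fitted effect of over 50% in size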
# KB-V1 cytotox: qHTS assay for MDR1-selective chemotherapeutics: Primary screen using the drug-selected MDR subline cells KB-V1 | KB-V1 MDR cells viability, CellTiter-Glo, 72 h | Potency, µM (top dose mostly 46.1 µM), most hits filed as cytotoxic | actives 3.4% (n = 400,000); also: % is scaled to controls: 0 for no effect and ±100 for the full control effect; nearly all actives have a fitted effect of over 60% in size
#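 Cytotoxicity toward P-gp-expressing KB-V1 cells was determined as loss of CellTiter-Glo luminescence after 72 h at 37 degrees C. Compounds were tested in quantitative HTS format across a concentration range, with curves fitted to normalized data.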
# MCF10A rerep: A quantitative high throughput screen for small molecules that induce DNA re-replication in MCF 10a normal breast cells. MCF 10A DNA re-replication, Hoechst nuclear intensity, 48 h. Potency, µM (top dose mostly 46.1 µM), inactives show at the highest dose activity, positive = re-replication, most hits filed as activators. actives 2.9% (n = 350,000). AID 624296, 2012; also: % of control where 0% means no effect; nearly all actives have a fitted effect of over 50% in size
# SW480 rerep: A quantitative high throughput screen for small molecules that induce DNA re-replication in SW480 colon adenocarcinoma cells; SW480 DNA re-replication, Hoechst DNA content imaging, 48 h; Potency, µM (series often up to 46.1 µM), without a hit: at the highest dose re-replication activation, usual class: activators; actives 1.8% (n = 340,000); AID 624297, 2012; also: % of control where 0% means no effect; nearly all actives have a fitted effect of over 55% in size
#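 250 cells/well; 23 nL cpd via pin tool; 48 hr, 37 C, 5% CO2; Hoechst 40 min; imager read of total nuclear intensity, ex 405/em 500-530 nm.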
# RORg inh: qHTS for inhibitors of ROR gamma transcriptional activity; Nuclear receptor ROR-gamma (Mus musculus), P51450; AID 2551, 2010; Drosophila S2 Gal4-RORgamma UAS-luciferase reporter, 20 h; Potency, µM (top dose mostly 53.6 µM), for inactives: top-dose activity change, negative = inhibition, most hits filed as inhibitors; actives 5.4% (n = 310,000); also: % is scaled to controls: 0 for no effect and ±100 for the full control effect; nearly all actives have a fitted effect of over 60% in size
# Target sequence (P51450 whole entry, looked up, the tested form may be a part): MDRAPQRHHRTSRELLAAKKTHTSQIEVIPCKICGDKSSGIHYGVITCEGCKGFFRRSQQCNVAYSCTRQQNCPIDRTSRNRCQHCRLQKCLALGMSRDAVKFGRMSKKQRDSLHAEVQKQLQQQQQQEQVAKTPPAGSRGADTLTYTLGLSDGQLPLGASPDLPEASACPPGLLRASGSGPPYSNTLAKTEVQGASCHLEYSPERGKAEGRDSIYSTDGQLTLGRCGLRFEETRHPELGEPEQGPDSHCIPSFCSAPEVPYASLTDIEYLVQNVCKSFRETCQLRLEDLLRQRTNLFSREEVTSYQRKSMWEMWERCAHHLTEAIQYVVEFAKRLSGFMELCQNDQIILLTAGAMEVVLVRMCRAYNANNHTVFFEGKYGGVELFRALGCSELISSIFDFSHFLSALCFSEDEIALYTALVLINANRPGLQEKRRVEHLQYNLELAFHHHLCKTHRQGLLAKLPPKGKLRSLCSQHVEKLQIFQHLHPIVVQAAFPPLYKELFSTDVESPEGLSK
#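 A Gal4/UAS one-hybrid system in insect cells: metallothionein-promoter Gal4–ROR gamma fusion plus Photinus luciferase reporter. Copper sulfate 700 uM final, 20 hr ambient incubation, luminescent detection after 10 min with reagent.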
# An asterisk follows results filed as active; i = inactive; ? = inconclusive; nt = no result given; ! = not confirmed by another sample. Shown are actives, neighbours in structure and some others; about 10% of the full set was active somewhere. Calls follow the shape of the dose curve; as a rule, active = well fitted curve in the direction sought with a large enough effect; inconclusive = small, poorly fitted or top-dose-only effect, or another doubt; inactive = no such curve, though single readings can be large; an effect the other way counts as inactive or inconclusive. Potency is read from the fitted curve at half-maximal effect.
SMILES,KB-3-1 cytotox,Gal4-VP16 FLuc,KB-V1 cytotox,MCF10A rerep,SW480 rerep,RORg inh
CCOc1ccc(/C=N/NC(=O)c2ccccc2O)cc1CN1CC2CC(C1)c1cccc(=O)n1C2 (stereo not drawn),i,nt,?,-31%,?,nt
O=[N+]([O-])c1ccccc1-c1cc(-c2cc(Cl)ccc2O)n[nH]1,i,?,?,?,-25%,16µM*
Cc1ccc2c(c1)c1c3n2CCN=C3CCC1,?,?,15µM*,24%,5%,11µM*
CCN(CC)S(=O)(=O)c1cc(C(=O)Nc2ccccc2[N+](=O)[O-])ccc1Cl,i,?,?,?,16µM*,2%
CC(=O)c1ccc(NC(=O)CSc2nc(C3CCCC3)nc3c2c(=O)n(C)c(=O)n3C)cc1,i,nt,i,nt,nt,nt
O=C(c1ccc(Cn2c(=O)[nH]c3ccccc3c2=O)cc1)N1CCN(c2ccccc2)CC1,?,-11%,21µM*,-3%,4%,38%
CCc1ccc(C2C(C(=O)Nc3ccc(Cl)cc3)=C(C)Nc3ncnn32)cc1 (stereo not drawn),i,nt,i,nt,nt,nt
COC(=O)c1cc(=O)n(CCc2ccc(OC)cc2)c(=Nc2ccc(F)c(Cl)c2)s1,?,3%,i,?,19%,8%
OCc1ccc(O)c2ncccc12,?,18µM*,?,?,16µM*,13µM*
Cc1ccc(S(=O)(=O)c2c(N)n(Cc3ccco3)c3nc4ccccc4nc23)cc1,?,-6%,i,?,?,36%
Cn1c(OCc2cccnc2)nc2c1c(=O)n(Cc1ccccc1)c(=O)n2C,i,6.3µM*,?,30%,3%,11µM*
CC(C)Cn1c(C23CC4CC(CC(C4)C2)C3)n[nH]c1=S,i,3.2µM*,i,?,-18%,3.2µM*
CC(Sc1nc(N)c2c3c(sc2n1)CSC(C)(C)C3)C(=O)Nc1ccccc1 (stereo not drawn),?,-22%,21µM*,?,?,?
O=C(CC1SC(=O)N(c2ccccc2)C1=O)Nc1ccc(Cl)cc1 (stereo not drawn),i,-6%,i,3%,-16%,16µM*
COc1ccccc1Nc1nc(N)nc(CSC(=S)N2CCCCC2C)n1 (stereo not drawn),i,7.1µM*,?,?,-4%,7.9µM*
CCNc1ncc2nc(-c3ccc(F)cc3)c(=O)n(-c3ccccc3)c2n1,nt,?,nt,nt,nt,-18%
COc1ccc(S(=O)(=O)N[C@@H](C)C(=O)OCC(=O)Nc2cc3oc4ccccc4c3cc2OC)cc1,i,16µM*,i,5%,1%,?
O=C(NCCc1cccs1)Nc1nnc([C@H]2C[C@H](O)[C@@H](CO)O2)s1,i,nt,i,nt,nt,nt
Cc1cc2nn(-c3cccc4ccccc34)nc2cc1NC(=O)c1cccs1,i,-3%,16µM*,9%,-1%,32%
FC1(F)C(F)(F)C(F)(F)C2(F)C(F)(F)C(F)(F)C(F)(F)C(F)(F)C2(F)C1(F)F (stereo not drawn),nt,-4%,nt,-2%,-3%,0%
CC(C)NS(=O)(=O)c1ccc2nc(NC(=O)c3cncc(Br)c3)sc2c1,i,nt,i,nt,nt,nt
O=C(NC(=S)NCc1cccnc1)c1ccc([N+](=O)[O-])cc1,i,?,i,-3%,-2%,8.9µM*
Cc1cc(Cl)c(OCCCn2ccnc2)c(Br)c1,i,?,i,12%,-9%,18µM*
O=C(O)CCCC(=O)N1CCN(c2nc(-c3ccccc3)c3ccccc3n2)CC1,i,1%,i,6%,?,16%

# Bioassay records as filed in PubChem.
